Assay results published in the supplement of paper PMC6607015.
Structures can show the parent of a compound that is named as a salt.

Legend:
Conditions in all cases: compound concentration in added solution (µM; 5 µl added to 20 µl cells): 10; 18 h
[1] = tested on: A431; experiment: LBPA endosome anti-LBPA integrated intensity (sum per cell), Z-score; higher = more LBPA staining
Procedure, shortened: (§1)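 After 18 h on 5 µl of 10 µM compound solution in duplicate 384-well imaging plates, HeLa MZ or A431 cells, seeded at 3,500 per well in 20 µl, were fixed with 4% PFA. They were then labelled with 6C4 anti-LBPA antibody, filipin, propidium iodide and CellTracker green, and four 20× fields were recorded per well. Integrated LBPA or filipin intensity per cell, whole-cell or within LBPA endosomes, came from MetaXpress segmentation and was normalised to Z-scores in AcuityXpress.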

[2] = tested on: HeLa MZ; experiment: as above
Procedure, shortened: as §1

[3] = tested on: A431; experiment: whole-cell filipin (free cholesterol) integrated intensity, Z-score; higher = more cholesterol staining
Procedure, shortened: as §1

[4] = tested on: HeLa MZ; experiment: as above
Procedure, shortened: as §1

[5] = tested on: A431; experiment: filipin (cholesterol) integrated intensity within LBPA endosomes, Z-score; higher = more cholesterol in LBPA endosomes
Procedure, shortened: as §1

[6] = tested on: HeLa MZ; experiment: as above
Procedure, shortened: as §1

SMILES	LBPA endosome anti-LBPA integrated intensity (z-score) [1]	LBPA endosome anti-LBPA integrated intensity (z-score) [2]	whole-cell filipin (z-score) [3]	whole-cell filipin (z-score) [4]	filipin (z-score) [5]	filipin (z-score) [6]
CCN1CCC[C@H]1CNC(=O)c1c(O)c(Cl)cc(Cl)c1OC [Raclopride]	-0.484	-0.235	-0.93	-0.588	-0.489	-0.47
CC(C)[N+](C)(CCOC(=O)C1c2ccccc2Oc2ccccc21)C(C)C [Propantheline bromide]	-0.352	0.315	-0.217	0.064	-0.366	-0.177
Cc1c(C)c2c(c(C)c1O)CCC(C)(COc1ccc(CC3SC(=O)NC3=O)cc1)O2 (stereo not drawn) [Troglitazone]	-0.514	-0.51	-0.29	-0.287	-0.459	-0.355
C[C@@H](c1ncncc1F)[C@](O)(Cn1cncn1)c1ccc(F)cc1F [Voriconazole]	-0.526	-0.198	-0.573	-0.527	-0.605	-0.411
CC[C@H]1OC(=O)[C@H](C)[C@@H](O[C@H]2C[C@@](C)(OC)[C@@H](O)[C@H](C)O2)[C@H](C)[C@@H](O[C@@H]2O[C@H](C)C[C@H](N(C)C)[C@H]2O)[C@](C)(OC)C[C@@H](C)C(=O)[C@H](C)[C@@H](O)[C@]1(C)O [Clarithromycin]	-0.524	0.332	-0.0542	0.0043	-0.407	-0.21
CN(C)CCCN1c2ccccc2CCc2ccc(Cl)cc21 [Clomipramine hydrochloride]	3.59	1.91	1.1	-0.141	2.35	1.89
CC(=O)/N=c1/sc(S(N)(=O)=O)nn1C [Methazolamide]	-0.623	-1.23	-0.758	-0.523	-0.506	-0.535
NC1CCN(c2c(F)cc3c(=O)c(C(=O)O)cn(C4CC4)c3c2Cl)C1 (stereo not drawn) [Clinafloxacin]	-0.36	0.512	-0.328	-0.333	-0.437	-0.286
CCC1NC(=O)c2cc(S(N)(=O)=O)c(Cl)cc2N1 (stereo not drawn) [Quinethazone]	-0.328	-1.04	0.366	0.147	-0.404	-0.386
CCOC(=O)O[C@]1(C(=O)COC(=O)CC)CC[C@H]2[C@@H]3CCC4=CC(=O)C=C[C@]4(C)[C@H]3[C@@H](O)C[C@@]21C [Prednicarbate]	-0.408	-0.375	0.46	0.0462	-0.282	-0.201
CC(C)(C)NCC(O)COc1cccc2c1CCC(=O)N2 (stereo not drawn) [Carteolol hydrochloride]	-0.364	0.373	-0.558	-0.304	-0.479	-0.264
Cn1c([N+](=O)[O-])cnc1COC(N)=O [Ronidazole]	-0.617	-0.899	-0.075	-0.4	-0.579	-0.485
NS(=O)(=O)c1cc2c(cc1C(F)(F)F)NC(Cc1ccccc1)NS2(=O)=O (stereo not drawn) [Bendroflumethiazide]	-0.595	-0.755	-0.332	-0.0234	-0.529	-0.486
CC1=Nc2ccc(Cl)cc2S(=O)(=O)N1 [Diazoxide]	-0.529	-1.17	-0.801	-0.471	-0.542	-0.481
CC(=O)Oc1ccccc1C(=O)O [Acetylsalicylic acid]	-0.437	-1.33	-0.0786	-0.536	-0.409	-0.51
CNCCCC1c2ccccc2C=Cc2ccccc21 [Protriptyline hydrochloride]	2.36	2.29	1.72	0.684	2.34	2.5
CCc1cccc2c3c([nH]c12)C(CC)(CC(=O)O)OCC3 (stereo not drawn) [Etodolac]	-0.65	-1.97	-0.842	-0.545	-0.553	-0.628
O=C(O)c1cc(-c2ccc(F)cc2F)ccc1O [Diflunisal]	-0.321	-0.139	-0.11	-0.25	-0.434	-0.569
CC(C)COCC(CN(Cc1ccccc1)c1ccccc1)N1CCCC1 (stereo not drawn) [Bepridil hydrochloride]	1.46	1.74	-0.0149	-0.717	2.11	0.331
Cc1ccc(-c2ncc(Cl)cc2-c2ccc(S(C)(=O)=O)cc2)cn1 [Etoricoxib]	-0.471	-1.03	-0.752	-0.603	-0.543	-0.516
CN1CCC(OC(c2ccccc2)c2ccccc2)CC1 [Diphenylpyraline hydrochloride]	0.268	1.06	0.89	0.448	0.505	0.456
COC(=O)CCc1ccc(OCC(O)CNC(C)C)cc1 (stereo not drawn) [Esmolol hydrochloride]	-0.258	-0.524	-0.179	0.319	-0.36	-0.273
COC(=O)N/N=C/c1c[n+]([O-])c2ccccc2[n+]1[O-] [Carbadox]	-0.532	-0.164	-0.439	-0.327	-0.53	-0.532
